The structures appear in SMILES notation. Hit rate of the full screen: of about 69,000 compounds, about 8,600 (12%) showed an effect of 50% or more. For the sample, strong results were picked, then their nearest neighbours and some compounds at random.

In the experiment the test system is Plasmodium berghei. Briefly: Screen against P. berghei liver stage (PbLuc), transformed with Luciferase, at 10uM. It is filed as functional, HepG2. To be noted: tested at 10 uM.
With `Cc1ccc2c(c1)SCC(=O)N2Cc1noc(C2CCCO2)n1` (stereo not given), the INHIBITION was 14.9%. As to `CN(C)c1ncc(-c2cccc(C(N)=O)c2)c(C2CNCCO2)n1` (stereo not given), the INHIBITION is on record as 17.3%.

With `CC1CCCN(CCNC(=O)c2ccn(-c3ccc(F)cc3)n2)C1` (stereo not given), the INHIBITION worked out at 3.15%. `Cc1ccc2c(c1)CN(C(=O)c1cnc(C)cn1)C(CN(C)C)CO2` (stereo not given): the INHIBITION came out at 66.5%. The figure for `CC(C)c1nc(C2CCCN(C(=O)c3ccc4[nH]nnc4c3)C2)no1` (stereo not given) is -6.14%; for `CC(C)Nc1cc(N2CCC(n3cc(C4CC4)nn3)CC2)ncn1` it is 24.7%; for `c1cncc(CN2CCCn3nnc(CN4CCCCC4)c3C2)c1` it is 16.8%. On to `Cc1cccc(N2CCOCC3(C2)CN(c2ccoc2)C(=O)CO3)n1` (stereo not given), for which the INHIBITION was 32.5%.

Take `Cc1[nH]ccc1C(=O)Nc1cccc(CN2CCC(CO)CC2)c1`: the INHIBITION was 25.3%. On to `Cc1ccc2nc(C)cc(C(=O)N[C@H]3COC[C@@H]3N3CCOCC3)c2c1`, for which the INHIBITION stood at 66.5%. Turning to `CS(=O)(=O)N[C@@H]1CCN(Cc2nccs2)[C@H]1Cc1ccncc1`, the INHIBITION is given as 30.5%. Turning to `O=C(NCCc1c[nH]cn1)c1ccc2c(c1)C(=O)N(C1CC1)C2=O`, the INHIBITION is -36.3%.

`CC(C)[C@@H]1CN(Cc2ccsc2)C[C@H]1NS(=O)(=O)N(C)C`: the INHIBITION is on record as 50.1%. For `CCN1CC(C(=O)N(C)Cc2cc3cc(F)ccc3[nH]2)CC1=O` (stereo not given) the value was -14.1%; for `Cn1cccc1C(=O)N1CC[C@H]2[C@@H]1CCC(=O)N2CC1CC1`, 54.1%; for `Cn1cc(C2CC(=O)NC23CCN(C(=O)c2cccnc2)CC3)cn1` (stereo not given), 33.4%. For the compound `O=C(NCc1ccc(Cl)cc1)C1CCCN(c2ccc3nncn3n2)C1` (stereo not given), the INHIBITION was 15.7%. Consider `CCNc1cc2c(nn1)CCN(C(=O)c1ccc(CNC(C)=O)o1)C2`, for which the INHIBITION is -21.7%. Consider `Cc1nc(NCc2scnc2-c2ccccc2)cc(C2CCNCC2)n1`, for which the INHIBITION stood at 24.3%. For `CN1CCC(c2nnc3n2CCN(S(=O)(=O)c2ccccc2)C3)CC1` the value was 40.45%; for `Cc1noc(C)c1CN(C)Cn1c(=O)oc2ccccc21`, 50.4%; for `COc1ccc(-c2n[nH]cc2CN(C)Cc2nccn2C)c(F)c1`, 51.5%. On to `CC(C)n1c(C2CCCN(Cc3ccnn3C)C2)nc2ccccc21` (stereo not given), for which the INHIBITION amounted to 23.9%. For `Cn1nc(C(=O)N2CCOCC2)c2c1CN(CC1CCC1)C2` the value was 53%.

Take `Cn1ccc(C(=O)NC2CCC23CCN(C(=O)N2CCCC2)CC3)c1` (stereo not given): the INHIBITION was found to be 20.5%. For `Nc1nccc(N2CCC(Cc3ccccc3Cl)(C(=O)O)CC2)n1` the value was 23.5%; for `CC(C)Nc1cccc(CNC(=O)N2CCC[C@@H]2CO)c1`, 52.2%; for `Cc1ncncc1C(=O)N1C[C@@H]2CC[C@H]1CN(C(=O)c1ccncc1)C2`, -19.2%. `O=C(c1cccc(-c2ncc[nH]2)c1)N1CCC(N2CCCC(O)C2)CC1` (stereo not given): the INHIBITION is reported as 57.2%. The figure for `Cc1cc(C(=O)NC2(c3cccc(F)c3)CCOCC2)no1` is 20.6%; for `COc1ccc(CN2CC3(CCNCC3)CCC2=O)c(F)c1F` it is 22.9%.

For the compound `Cc1nn(C)c(N2CCOCC2)c1CNC(c1ccccc1)C1CC1` (stereo not given), the INHIBITION worked out at 14.6%.

Take `CCc1nnc(CNC2CCc3nc(C(C)C)nn3C2)o1` (stereo not given): the INHIBITION amounted to -19.4%. On to `CN(C)c1nccc(N2CCO[C@H]3CN(CC4CCOCC4)C[C@H]32)n1`, for which the INHIBITION was determined as 36.8%.

As to `CC(C)CN1CCC2(C=C(C(=O)N(C)C)c3ccccc32)CC1`, the INHIBITION is recorded as 30.3%.

Turning to `COc1cccc(CN2C[C@@H]3CC[C@@](O)(c4ccccn4)[C@@H]3C2)c1OC`, the INHIBITION is given as 24.8%. On to `Cc1ccc(C(=O)N2CCC3(CCC(=O)N(CC(N)=O)C3)CC2)cc1`, for which the INHIBITION is 36.8%. `CN1CCc2[nH]cnc2C12CCN(Cc1ccc3nsnc3c1)CC2`: the INHIBITION was found to be 33.4%. The figure for `COc1ccc(CN2C[C@H]3CC[C@@H](C2)N(S(C)(=O)=O)C3)cc1` is 15.7%; for `Cc1nc(N(C)C)nc(NCCc2ccccn2)c1C` it is -43.6%; for `CCC(CO)NCc1ccc(-c2ccc(F)c(Cl)c2)o1` (stereo not given) it is 18.8%. The figure for `N#Cc1cccc(CNCCC(=O)N2CCc3sccc3C2)c1` is 68.3%.

Consider `CCN(CC)c1nc(Nc2cccc(C(=O)O)c2)nc2ccccc12`, for which the INHIBITION is listed as 5.18%.

As for `O=C1CCCN1CCCNCc1cc(O)c2cccc(F)c2n1`, the INHIBITION was determined as -15.8%. For `CC(=O)N1N=C(c2cccs2)OC1C(=O)Nc1ccccc1` (stereo not given) the value was -4.32%; for `CN1C(=O)CCC12CCC(NC(=O)NCc1cccnc1)CC2` (stereo not given), 28.5%; for `CC(C)CN1CCC(NC(=O)c2ccc(F)cc2F)CC1`, 31.1%. Regarding `CC(=O)Nc1cc(C2CC2)nn1-c1nc(C)c(C)c(=O)[nH]1`, the INHIBITION stood at 72.4%. For the compound `Cc1nn(C)c(Cl)c1S(=O)(=O)N(C)C`, the INHIBITION was 12.3%. Turning to `Cc1cc(C(=O)NS(C)(=O)=O)c(C)n1-c1ccccc1`, the INHIBITION was found to be 37.9%. As for `CN(Cc1ccco1)Cc1ccccc1CNC(=O)c1ccncc1`, the INHIBITION came to -4.86%.

Regarding `FC(F)(F)C1CCCn2c(CNCc3ccco3)nnc21` (stereo not given), the INHIBITION worked out at 45.3%. As to `Cc1nn(-c2ncccn2)c2c1C(c1cnn(C)c1C)SCC(=O)N2` (stereo not given), the INHIBITION is 27.6%. Turning to `CCC(CNc1ncnc2oc(C)nc12)Cc1ccccc1` (stereo not given), the INHIBITION is given as 59.5%. As to `CSc1nccc(N2CCC3(CCCN(Cc4ccc(F)cc4)C3)C2)n1` (stereo not given), the INHIBITION was found to be 85.2%.

The values above are taken from ChEMBL document CHEMBL4513216, “Probing the Open Global Health Chemical Diversity Library for Multistage-Active Starting Points for Next-Generation Antimalarials” (ACS Infect Dis, 2020).
